Measured values from PubChem BioAssay.
Results filed as inconclusive are left out. The source made the active and inactive calls. Unless noted, no cut-off is given here; in the data, nearly all actives have AC50 up to about 26 µM.

Key:
[1] = viability loss in pontine glioma line – cell-based, SU-DIPG-XVII, MIPE5.0, CellTiter-Glo, qHTS, dose response (AID 1347060); details: CellTiter-Glo ATP luminescence;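 for AC50: cells exposed to compound for 48 hours before viability readout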
[2] = viability loss in pontine glioma line – cell-based, SU-DIPG-XIII, MIPE4.0, CellTiter-Glo, qHTS, dose response (AID 1347061; cut-off not given, nearly all actives have AC50 up to about 37 µM;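 note: cells exposed to compound for 48 hours before readout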); details: CellTiter-Glo ATP luminescence
[3] = viability loss in pontine glioma line – cell-based, SU-DIPG-XIII, MIPE5.0, CellTiter-Glo, qHTS, dose response (AID 1347064; cut-off not given, nearly all actives have AC50 up to about 23 µM;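 for AC50: cells exposed to compound for 48 hours before the viability read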); details: CellTiter-Glo ATP luminescence
[4] = viability loss in pontine glioma line – cell-based, SU-DIPG-XXV, MIPE5.0, CellTiter-Glo, qHTS, dose response (AID 1347065); details: CellTiter-Glo ATP luminescence;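 note: cells exposed to compound for 48 hours before ATP readout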
[5] = growth inhibition of DIPG cells – cell-based, MIPE4.0 library, CellTiter-Glo luminescence, qHTS (AID 1347066; cut-off not given, nearly all actives have AC50 up to about 30 µM;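 note: cells exposed to compound for 48 hours before readout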); details: SU-DIPG-VI viability, CellTiter-Glo ATP luminescence
[6] = compounds altering viability of human ES cells (AID 493140; call rule not given here;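 note: cells exposed to compounds for four days before counting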); details: human embryonic stem cell survival screen; stronger effect = higher value
[7] = P. berghei load reduction in hepatocytes – cell-based, HepG2, luciferase luminescence, HepG2 viability, primary screen (AID 624349; in the data active = parasite load remaining mostly below about 12%, no sharp cut-off; inactive = mostly above about 10%;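 note: 100% = mean of DMSO negative control wells on the same plate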); details: P. berghei liver stage in HepG2, luciferase luminescence, concentration not given here; parasite load remaining: stronger effect = lower value; viability: measured here: HepG2 viability without parasites
[8] = viability loss in pontine glioma line – cell-based, JHH-DIPG-1, MIPE4.0, CellTiter-Glo, qHTS, dose response (AID 1347062; cut-off not given, nearly all actives have AC50 up to about 27 µM;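 for AC50: cells exposed to compound for two days before readout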); details: JHH-DIPG-1 viability, CellTiter-Glo ATP luminescence
[9] = JHH-DIPG-1 glioma cell viability, MIPE5.0 library, CellTiter-Glo luminescence, qHTS (AID 1347067); details: JHH-DIPG-1 glioma viability, CellTiter-Glo ATP luminescence;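 note: cells exposed to compound for 48 hours before readout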
[10] = growth inhibition of DIPG cells – cell-based, MIPE5.0 library, qHTS (AID 1347068; cut-off not given, nearly all actives have IC50 up to about 30 µM;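 for IC50: cells exposed to compound for 48 hours before viability readout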); details: SU-DIPG-XXV viability
[11] = compounds altering circadian rhythm period length – cell-based, LOPAC library, luminescence reporter (AID 2774; call rule not given here;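 note: values are relative to mean of DMSO wells on each plate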); details: circadian reporter cells, at 7 µM, actives lie on both sides
[12] = tested on: Hepatitis C virus NS3 helicase; experiment: blockers of NS3h binding to ssDNA – biochemical, fluorescence polarization, LOPAC1280 library, primary screen (AID 687035; in the data active = inhibition above about 37%); details: Purified HCV NS3 helicase, Cy5-dT15 ssDNA binding fluorescence polarization; stronger effect = higher value; concentration not given here
[13] = compounds altering Cy5-DNA-NS3h complex signal – biochemical, LOPAC1280, artefact control for HCV NS3 helicase inhibitor project (AID 687037; call rule not given here); details: Cy5-DNA-NS3h complex fluorescence interference counterscreen
[14] = tested on: Aerobactin synthetase IucA (Klebsiella pneumoniae, hypervirulent); experiment: biochemical IucA inhibition screen of LOPAC library by absorbance (AID 1346212; call rule not given here;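 note: 100% = no compound wells and 0% = no enzyme wells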); details: IucA enzyme assay, absorbance (OD) readout; stronger effect = lower value;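 tested at 8 µM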
[15] = viability loss in pontine glioma line – cell-based, SU-DIPG-IV, MIPE4.0, CellTiter-Glo, qHTS, dose response (AID 1347063; cut-off not given, nearly all actives have AC50 up to about 30 µM;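 note: compound exposure lasted 48 hours before the viability readout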); details: CellTiter-Glo ATP luminescence
[16] = viability loss with induced miR-34 in A549 – imaging, A549 dox-inducible miR-34, nuclei and caspase counts, primary screen (AID 1347080;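 active = compounds whose cell count with miR-34 switched on is under 0.7 times the count with it off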); details: A549 miR-34 inducible, Hoechst nuclei count, 48 h
[17] = MELAS cybrid and Rieske KO viability enhancers – cell-based, MELAS cybrids, Rieske KO mouse fibroblasts, CellTiter-Glo, primary screen (AID 1508586;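 active = mean z-score across replicates of 1.96 or higher in either the MELAS or the Rieske mutant cell line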;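 note: z relative to plate mean and SD of compound and empty wells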); details: low glucose

C/C(=C\c1csc(C)n1)[C@@H]1C[C@@H]2O[C@@H]2CCC[C@H](C)[C@H](O)[C@@H](C)C(=O)C(C)(C)[C@@H](O)CC(=O)O1
inactive: outcome [2] | outcome [3] | outcome [5]
active: AC50 [1] 0.00662 µM | AC50 [4] 0.00934 µM

C=C[C@H]1CN2CCC1C[C@@H]2[C@@H](O)c1ccnc2ccccc12 (stereo partly drawn)
active: AC50 [2] 20.9 µM | AC50 [5] 20.9 µM
inactive: survival [6] 1.25 | parasite load remaining [7] 79% | outcome [1] | outcome [8] | outcome [3] | outcome [4] | outcome [9] | outcome [10]
73.5%: viability [7]

N[C@@H](CCl)C(=O)O
inactive: period change [11] 0.125 h | inhibition [12] -3% | fluorescence ratio (interference) [13] 1 | remaining activity [14] 104%

CC(C)[C@H]1C(=O)N[C@H](CO)Cc2c[nH]c3cccc(c23)N1C
inactive: outcome [1] | outcome [2] | outcome [5] | outcome [10]

C[C@]12CC[C@H]3[C@@H](CCC4=CC(=O)CC[C@@]43C)[C@@H]1CC[C@@H]2OC(=O)CCC1CCCC1
active: AC50 [2] 23.5 µM
inactive: outcome [1] | outcome [8] | outcome [15] | outcome [3] | outcome [5] | outcome [10]

C=CCN(C1=NCCN1)c1c(Cl)cccc1Cl
inactive: inhibition [12] -4% | fluorescence ratio (interference) [13] 1 | remaining activity [14] 95.7%

O=C(Oc1ccc([N+](=O)[O-])cc1)N1CCN(Cc2cccc(Oc3ccccc3)c2)CC1
active: AC50 [2] 11.8 µM
inactive: outcome [1] | outcome [8] | outcome [3] | outcome [4] | outcome [5] | outcome [9]

CC1(C)CC(O)CC(C)(C)N1O
7670: cell count ([16]; measured here: total cells without miR-34 induction)
inactive: outcome [1] | outcome [2] | outcome [8] | outcome [15] | outcome [3] | outcome [4] | outcome [5] | outcome [9] | outcome [10] | fold change ([16]; stronger effect = lower value, cell number ratio, induced over uninduced) 0.97 | z-score ([17]; MELAS cybrid survival, CellTiter-Glo 48 h, stronger effect = higher value) -0.227
7440: cell count ([16]; measured here: total cells with miR-34 induction, stronger effect = lower value)
0.416: fold change ([16]; measured here: relative caspase fold change +Dox/-Dox)
-0.223: z-score ([17]; Rieske KO mouse fibroblast survival, CellTiter-Glo 72 h)

COCC1(CO)C(=O)C2CCN1CC2 (stereo not drawn)
active: AC50 [1] 23.5 µM | AC50 [2] 20.9 µM | AC50 [8] 20.9 µM | AC50 [15] 18.7 µM | AC50 [3] 8.33 µM | AC50 [4] 16.6 µM | AC50 [9] 10.5 µM
inactive: outcome [10]

CC(C)(O)/C=C\C(=O)[C@](C)(O)[C@H]1[C@H](O)C[C@]2(C)[C@@H]3CC=C4[C@@H](C=C(O)C(=O)C4(C)C)[C@]3(C)C(=O)C[C@@]12C
active: AC50 [1] 0.0661 µM | AC50 [2] 18.7 µM | AC50 [8] 0.105 µM | AC50 [15] 0.0296 µM | AC50 [3] 0.0525 µM | AC50 [4] 0.0295 µM | AC50 [5] 8.33 µM | AC50 [9] 0.0525 µM | IC50 [10] 0.148 µM
